Compound activity: PubChem, National Center for Advancing Translational Sciences (NCATS)
BAZ2B block = qHTS Assay for Inhibitors of BAZ2B. Bromodomain adjacent to zinc finger domain protein 2B (Homo sapiens), Q9UIF8. AlphaScreen BAZ2B-H3K14Ac peptide displacement. Potency, µM (highest dose often 114 µM), for inactives: at the highest dose activity change, negative = inhibition, most hits filed as inhibitors. actives 4.4% (n = 360,000). AID 504333, 2011; further: on the % scale 0 is the no-effect control and ±100 the full control effect; nearly all actives have a fitted effect of over 60% in size
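In this displacement format the biotinylated H3(5-23) peptide acetylated at Lys14 serves as ligand at 50 nM, with BAZ2B at 50 nM in PBS pH 7.4 containing 0.01% Tween-20. Donor and acceptor beads are 10 ug/mL final.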
G9a block = qHTS Assay for Inhibitors of Histone Lysine Methyltransferase G9a; AID 504332, 2011; Histone-lysine N-methyltransferase EHMT2 (Homo sapiens), Q96KQ7; actives 8.8% (n = 350,000); G9a H3K9 monomethylation, AlphaScreen, 2 h; Potency, µM (highest dose often 102 µM), without a hit: top-dose activity, negative = inhibition, hits mostly inhibitors; further: on the % scale 0 is the no-effect control and ±100 the full control effect; nearly all actives have a fitted effect of over 75% in size
Target sequence (Q96KQ7 913-1193 limits assumed): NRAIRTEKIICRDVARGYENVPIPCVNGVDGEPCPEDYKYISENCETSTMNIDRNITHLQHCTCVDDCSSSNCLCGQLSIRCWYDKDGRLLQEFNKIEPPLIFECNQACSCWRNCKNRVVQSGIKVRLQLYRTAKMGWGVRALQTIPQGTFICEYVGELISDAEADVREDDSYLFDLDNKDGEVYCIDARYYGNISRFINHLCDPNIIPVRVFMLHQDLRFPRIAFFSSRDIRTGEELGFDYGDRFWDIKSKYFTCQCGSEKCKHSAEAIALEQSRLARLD
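Step 1: enzyme (final 20 nM) with compound, 15 min RT. Step 2: substrate peptide 500 nM and SAM 20 uM, 2 h RT. Step 3: anti-H3K9me1 antibody and AlphaScreen beads, 10 min, then plate read.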
Sfp PPTase inh = qHTS Assay for Inhibitors of Bacillus subtilis Sfp phosphopantetheinyl transferase (PPTase) | actives 3.5% (n = 310,000) | Biochemical Sfp PPTase activity, qHTS | 4'-phosphopantetheinyl transferase ffp (Bacillus subtilis), Q9F4F7 | Potency, µM, inactives show largest response in the series, negative = inhibition, actives largely listed as inhibitors;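 further: the enzyme is Sfp with the accession as filed and its product quenches rhodamine fluorescence; 0% = enzyme reaction without inhibitor and -100% = no enzyme wells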
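Step 1, compound plus 15 nM Sfp-PPTase, 15 min, room temperature. Step 2, add rhodamine-CoA (5 uM) and BHQ-2-YbbR (12.5 uM). Step 3, read 525/598 nm fluorescence at 0 and 30 min.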
PLK1 PBD inh = qHTS for Inhibitors of PLK1-PDB (polo-like kinase 1 - polo-box domain): Primary Screen; Potency, µM, inactives show max response, negative = inhibition, usual class: inhibitors; actives 2.8% (n = 360,000); Plk1 PBD binding of FITC phosphopeptide, fluorescence polarization; AID 720504, 2013; further: series mostly up to about 57 µM; on the % scale 0 is the no-effect control and ±100 the full control effect; nearly all actives have a fitted effect of over 65% in size
JMJD2A Tudor inh = qHTS Assay for Inhibitors of JMJD2A-Tudor Domain; Lysine-specific demethylase 4A (Homo sapiens), O75164; Potency, µM (top dose mostly 114 µM), for inactives: at the top dose activity change, negative = inhibition, most hits filed as inhibitors; actives 4.4% (n = 390,000); AlphaScreen JMJD2A-Tudor / H3K4me3 peptide binding; further: on the % scale 0 is the no-effect control and ±100 the full control effect; nearly all actives have a fitted effect of over 50% in size
HP1b binding inh = HTS for Inhibitors of HP1-beta Chromodomain Interactions with Methylated Histone Tails | Chromobox protein homolog 1 (Homo sapiens), P83916 | AlphaScreen HP1-beta / biotin-H3K9me3 peptide binding | Potency, µM (titrated, usually from 114 µM), for the others: top-dose activity change, negative = inhibition, usual class: inhibitors | actives 0.56% (n = 390,000); further: nearly all actives have a fitted effect of over 70% in size
Target sequence (P83916 whole entry, looked up): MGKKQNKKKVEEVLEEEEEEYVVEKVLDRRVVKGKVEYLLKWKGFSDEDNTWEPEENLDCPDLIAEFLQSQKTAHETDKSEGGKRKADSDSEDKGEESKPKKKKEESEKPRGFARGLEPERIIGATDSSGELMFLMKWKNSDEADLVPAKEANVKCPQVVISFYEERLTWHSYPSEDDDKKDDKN
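AlphaScreen: HP1-beta (50 nM) preformed 30 min with biotin-H3(1-18)K9me3 peptide (50 nM) in PBS pH 7.4, 0.01% Tween-20. Compound added for 30 min at RT, then streptavidin donor/nickel chelate acceptor beads (10 ug/mL) for 30 min.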
* = called active by the depositor; ? = inconclusive; . = not tested or not shown; ! = not confirmed by another sample; [ ] = remark or other dose. Sampled rows, rich in hits. Any-hit rate of the full collection: about 12%. The call rests on the fitted dose curve; in most records, active means well fitted curve in the direction sought with a large enough effect; inconclusive means small, poorly fitted or top-dose-only effect, or another doubt; inactive means no such curve, though single readings can be large; an effect the other way counts as inactive or inconclusive. Potency means the concentration at half of the fitted maximal effect.

SMILES | BAZ2B block | G9a block | Sfp PPTase inh | PLK1 PBD inh | JMJD2A Tudor inh | HP1b binding inh
CNCCc1c[nH]c2ccccc12 | -21% | 28µM* | 21% | 0% | -17% | 29%
N#Cc1c(/N=C/C2C(=O)NC(=S)NC2=O)sc2c1CCCC2 | ? | 28µM* | 22µM* | ? | -34% | 6%
NC(N)=NOCCC(N)C(=O)O (stereo not given) | . | 30µM*! | 0% | . | . | .
N#CC(C#N)=Cc1ccc(N2CCCC2)cc1 | -13% | -26% | -1% | -28% | -3% | 7%
COc1ccc2c3c([nH]c2c1)C(C)NCC3 (stereo not given) | ? | -25%[12.7 µM] | 9% | -9% | 50µM* | -13%
O=c1c2ccccc2nc(CN2CCCCCC2)n1-c1ccc(F)cc1 | 0% | 28µM* | -5% | -21% | -22% | 25%
O=C(Oc1ccccc1)N1CCC[C@@]2(CCN(Cc3nccs3)C2)C1 | . | -6%[12.7 µM] | 20% | . | . | .
COC(=O)c1c(NC(=O)C2CC=CCC2C(=O)O)sc2c1CCCCC2 (stereo not given) | ? | . | -6% | ? | -32% | ?
CCCCC(=O)C1C(=O)NC(=O)NC1=O | -30% | -11%[59 µM] | -7% | 0% | 56µM* | 21%
CN1CCc2nc(SCC(=O)OC(C)(C)C)c(C#N)cc2C1 | -17% | 50µM* | -14% | -30% | 1% | 27%
Cc1ccnc(-n2c(C)nc3ccccc3c2=O)c1 | 1% | -2%[59 µM] | -7% | 27µM* | ? | ?
C=CCc1ccc(OC(=O)NC2CCCCC2)c(OC)c1 | 2% | -27% | 13% | -16% | 12% | 40%
C=CCN1C(=O)NC(=O)/C(=C/c2ccoc2)C1=O | 0% | -23%[59 µM] | -29% | 8.4µM* | ? | -19%
CN1CC(C(=O)c2ccc(Cl)cc2)C(c2ccc(N(C)C)cc2)C1 (stereo not given) | 35µM* | 35µM* | 2% | -3% | 50µM* | -36%
CC(=O)O[C@H]1CCC2C3CCC4=CC(=O)CCC4=C3C=C[C@@]21C (stereo not given in full) | -7% | 45µM* | ? | ? | ? | ?
CC1=CC(=O)c2c(O)cccc2C1=O | . | -98%[2.33 µM] | 35µM*! | . | . | .
COc1ccc(CN2C(=O)NC(=O)/C(=C/c3ccoc3)C2=O)cc1 | 50µM* | 18µM* | ? | 2.4µM* | 56µM* | 22µM*
CCCc1cc2c(n1Cc1cccc(Cl)c1)C(C)C1CN(C(=O)c3ccccc3)C(C)(C(=O)OC)C21 (stereo not given) | . | . | -3% | . | . | .
CC1(C)Cc2c(sc3c2C(=O)NC(c2cccnc2)N3)CO1 (stereo not given) | 6% | ? | 40µM* | -28% | -19% | 29%
O=C(O)C1=CCCN(CCOC(c2ccc(C(F)(F)F)cc2)c2ccc(C(F)(F)F)cc2)C1 | . | . | -22% | . | . | .
CN1CCN(c2cc(N3CCCC3)c([N+](=O)[O-])cc2F)CC1 | -36% | ? | 24% | ? | ? | ?
O=C(O)c1ccc2c(c1)C1C(Cl)C(Sc3ccccc3[N+](=O)[O-])CC1C(c1cccc([N+](=O)[O-])c1)N2 (stereo not given) | 18µM* | 20µM* | ? | 19µM* | -22%[11.4 µM] | 40µM*
COC(=O)C1=CO[C@@H](C)[C@@H]2CN3CC[C@]4(C(=O)Nc5c4ccc(OC)c5OC)[C@H]3C[C@H]12 | . | . | 2% | . | . | .
O=C(c1ccc(Cl)cc1)C1CCCN(Cc2cccc3cnccc23)C1 (stereo not given) | -26% | ? | 6% | -7% | -31% | 20%
CN1CCN(Cc2c(F)cccc2Cl)CC1 | 63µM* | 22µM* | ? | -1% | 10µM* | ?
SMILES | BAZ2B block | G9a block | Sfp PPTase inh | PLK1 PBD inh | JMJD2A Tudor inh | HP1b binding inh
CCN(CC)c1ccc(/C=C2\C(=O)NC(=O)N(Cc3ccco3)C2=O)cc1 | 50µM* | ? | ? | ? | ? | -12%
Cc1[nH]c(=O)n(C(C)(C)C)c(=O)c1Cl | . | . | 19% | . | . | .
CC1CCCCN1CC(=O)c1ccc2cc[nH]c2c1 (stereo not given) | -10% | 32µM* | -19% | -12% | -28% | 15%
Fc1ccc(CNCCc2ccc3c(c2)OCO3)cc1 | ? | 50µM* | -4% | -4% | 56µM* | 7%
COC(=O)C1=C(c2ccc(C(C)=O)cc2)C[C@@H]2CC[C@H]1N2C(=O)N1CCC(O)CC1 | 4% | 8%[2.33 µM] | . | 4% | -18% | 18%
O=C1NC(=S)NC(=O)C12C(c1ccc(F)cc1)NC(=S)NC2c1ccc(F)cc1 (stereo not given) | -11% | ? | 40µM* | -25% | -22% | 25%
CC1CCCC(C2(O)C(=O)Nc3ccccc32)C1=O (stereo not given) | -33% | 1.8µM* | -12% | -6% | -6% | 4%
COC(=O)C1=C(c2ccc(F)cc2F)C[C@@H]2CC[C@H]1N2C(=O)N1CCCCC1 | -4% | 14%[2.33 µM] | . | -1% | -2% | 38%
O=c1n(Cl)c(=O)n(Cl)c(=O)n1Cl | . | 13µM* | -5% | . | . | .
Cn1cccc1CN1CCN(C(=O)COc2ccccc2)CC1 | 45µM* | ? | -15% | 1% | 7.1µM* | ?
C[C@@H](COc1ccccc1)N(CCCl)Cc1ccccc1 | . | 2%[21.5 µM] | 14% | . | . | .
COP(=O)(OC)C1(O)C(=O)Nc2ccc(Br)cc21 (stereo not given) | -4% | 8.9µM* | -1% | -14% | -14% | 26%
COC(=O)N1CCN(C(=O)Cc2ccc(Cl)c(Cl)c2)[C@H](CN2CCCC2)C1 | . | . | 25% | . | . | .
CC(=NCCN1CCOCC1)c1c(O)n(-c2ccccc2C)c(=O)[nH]c1=O | 3% | 24%[59 µM] | 7% | -5% | -14% | 42%
CC(C)C[C@H](NC(=O)[C@H](Cc1ccccc1)NC(=O)CNC(=O)[C@@H](NC(=O)[C@@H](N)Cc1ccc(O)cc1)[C@H](C)O)C(=O)N[C@H](C(=O)O)[C@H](C)O | . | 33%[59 µM] | -10% | . | . | .
